Measured values from PMC5540273 (PLoS ONE, 2017).

Legend:
Conditions in all cases: concentration: 1 μM, replicates: in singlicate; n = 1
TSSK3 = system: TSSK3
TTK = system: TTK
TXK = system: TXK
[1] = system: TYK2(JH1domain-catalytic)
[2] = system: TYK2(JH2domain-pseudokinase)
TYRO3 = system: TYRO3
ULK1 = system: ULK1
ULK2 = system: ULK2
ULK3 = system: ULK3
VEGFR2 = system: T1, VEGFR2
T1 construct: gene KDR

VPS34 = system: T2, VPS34
T2 construct: gene PIK3C3

VRK2 = system: VRK2
WEE1 = system: WEE1
WEE2 = system: WEE2
WNK1 = system: WNK1
WNK2 = system: WNK2
WNK3 = system: WNK3
WNK4 = system: WNK4
YANK1 = system: T3, YANK1
T3 construct: gene STK32A

YANK2 = system: T4, YANK2
T4 construct: gene STK32B
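Note: KINOMEscan kinase panel screen.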

SMILES: CN(C(=O)c1ccc(-c2cc(-c3c[nH]nc3-c3ccccn3)ccn2)cc1)C1CCOCC1 [GW810083]
- %Inh (TSSK3): 33%
- %Inh (TTK): 0%
- %Inh (TXK): 0%
- %Inh [1]: 12%
- %Inh [2]: 25%
- %Inh (TYRO3): 0%
- %Inh (ULK1): 5%
- %Inh (ULK2): 14%
- %Inh (ULK3): 12%
- %Inh (VEGFR2): 0%
- %Inh (VPS34): 24%
- %Inh (VRK2): 100%
- %Inh (WEE1): 0%
- %Inh (WEE2): 22%
- %Inh (WNK1): 0%
- %Inh (WNK2): 0%
- %Inh (WNK3): 0%
- %Inh (WNK4): 0%
- %Inh (YANK1): 0%
- %Inh (YANK2): 0%

SMILES: O=C1Cc2cc(Nc3nc(NCc4cccc(S(=O)(=O)C(F)(F)F)c4)ncc3C(F)(F)F)ccc2N1
- %Inh (TSSK3): 9%
- %Inh (TTK): 0%
- %Inh (TXK): 4%
- %Inh [1]: 25%
- %Inh [2]: 0%
- %Inh (TYRO3): 3%
- %Inh (ULK1): 3%
- %Inh (ULK2): 26%
- %Inh (ULK3): 12%
- %Inh (VEGFR2): 0%
- %Inh (VPS34): 0%
- %Inh (VRK2): 23%
- %Inh (WEE1): 0%
- %Inh (WEE2): 0%
- %Inh (WNK1): 0%
- %Inh (WNK2): 6%
- %Inh (WNK3): 0%
- %Inh (WNK4): 0%
- %Inh (YANK1): 0%
- %Inh (YANK2): 0%

SMILES: Cc1ccc(C(=O)NCC(N)=O)cc1-n1c(C)cc(OCc2ccc(F)cc2F)c(Br)c1=O
- %Inh (TSSK3): 0%
- %Inh (TTK): 35%
- %Inh (TXK): 21%
- %Inh [1]: 0%
- %Inh [2]: 0%
- %Inh (TYRO3): 3%
- %Inh (ULK1): 0%
- %Inh (ULK2): 0%
- %Inh (ULK3): 2%
- %Inh (VEGFR2): 0%
- %Inh (VPS34): 0%
- %Inh (VRK2): 0%
- %Inh (WEE1): 3%
- %Inh (WEE2): 17%
- %Inh (WNK1): 0%
- %Inh (WNK2): 5%
- %Inh (WNK3): 0%
- %Inh (WNK4): 0%
- %Inh (YANK1): 0%
- %Inh (YANK2): 10%

SMILES: CN1c2ccc(NCc3ccc(F)cc3)cc2-c2c(cnn2C)S1(=O)=O
- %Inh (TSSK3): 0%
- %Inh (TTK): 0%
- %Inh (TXK): 0%
- %Inh [1]: 0%
- %Inh [2]: 12%
- %Inh (TYRO3): 16%
- %Inh (ULK1): 0%
- %Inh (ULK2): 0%
- %Inh (ULK3): 0%
- %Inh (VEGFR2): 4%
- %Inh (VPS34): 0%
- %Inh (VRK2): 0%
- %Inh (WEE1): 0%
- %Inh (WEE2): 0%
- %Inh (WNK1): 42%
- %Inh (WNK2): 5%
- %Inh (WNK3): 8%
- %Inh (WNK4): 0%
- %Inh (YANK1): 0%
- %Inh (YANK2): 3%

SMILES: COc1cc2c(cc1OCCN1CCN(C)CC1)ncc1c3ccc(C#N)cc3[nH]c21
- %Inh (TSSK3): 9%
- %Inh (TTK): 7%
- %Inh (TXK): 0%
- %Inh [1]: 0%
- %Inh [2]: 35%
- %Inh (TYRO3): 0%
- %Inh (ULK1): 92.4%
- %Inh (ULK2): 99.9%
- %Inh (ULK3): 66%
- %Inh (VEGFR2): 23%
- %Inh (VPS34): 0%
- %Inh (VRK2): 0%
- %Inh (WEE1): 24%
- %Inh (WEE2): 3%
- %Inh (WNK1): 0%
- %Inh (WNK2): 0%
- %Inh (WNK3): 0%
- %Inh (WNK4): 0%
- %Inh (YANK1): 0%
- %Inh (YANK2): 0%

SMILES: COc1ccc(Nc2ncc(C#N)c(Nc3ccccc3C(N)=O)n2)cc1N1CCN(C)CC1.Cl [GSK1558669]
- %Inh (TSSK3): 79%
- %Inh (TTK): 99.5%
- %Inh (TXK): 84%
- %Inh [1]: 99.8%
- %Inh [2]: 99.7%
- %Inh (TYRO3): 35%
- %Inh (ULK1): 100%
- %Inh (ULK2): 100%
- %Inh (ULK3): 100%
- %Inh (VEGFR2): 100%
- %Inh (VPS34): 43%
- %Inh (VRK2): 0%
- %Inh (WEE1): 99.8%
- %Inh (WEE2): 100%
- %Inh (WNK1): 66%
- %Inh (WNK2): 31%
- %Inh (WNK3): 4%
- %Inh (WNK4): 0%
- %Inh (YANK1): 93.5%
- %Inh (YANK2): 68%

SMILES: O=C(NCCNc1ccnc(Nc2ccc(F)cc2)n1)c1cc2ccccc2s1 [GSK1379874]
- %Inh (TSSK3): 22%
- %Inh (TTK): 0%
- %Inh (TXK): 100%
- %Inh [1]: 0%
- %Inh [2]: 21%
- %Inh (TYRO3): 0%
- %Inh (ULK1): 3%
- %Inh (ULK2): 0%
- %Inh (ULK3): 1%
- %Inh (VEGFR2): 0%
- %Inh (VPS34): 16%
- %Inh (VRK2): 0%
- %Inh (WEE1): 38%
- %Inh (WEE2): 5%
- %Inh (WNK1): 0%
- %Inh (WNK2): 0%
- %Inh (WNK3): 16%
- %Inh (WNK4): 39%
- %Inh (YANK1): 0%
- %Inh (YANK2): 0%

SMILES: Cn1ccc2ncnc(Oc3ccc(NC(=O)Nc4ccncc4)c(Cl)c3)c21
- %Inh (TSSK3): 0%
- %Inh (TTK): 0%
- %Inh (TXK): 0%
- %Inh [1]: 3%
- %Inh [2]: 5%
- %Inh (TYRO3): 0%
- %Inh (ULK1): 0%
- %Inh (ULK2): 10%
- %Inh (ULK3): 0%
- %Inh (VEGFR2): 1%
- %Inh (VPS34): 0%
- %Inh (VRK2): 0%
- %Inh (WEE1): 0%
- %Inh (WEE2): 0%
- %Inh (WNK1): 0%
- %Inh (WNK2): 0%
- %Inh (WNK3): 0%
- %Inh (WNK4): 0%
- %Inh (YANK1): 0%
- %Inh (YANK2): 5%

SMILES: [2H]C([2H])(c1cccc(C(F)(F)F)c1C)n1ccn2c(=O)nc(N3CCOCC3)cc12 [GSK2336394]
- %Inh (TSSK3): 14%
- %Inh (TTK): 0%
- %Inh (TXK): 0%
- %Inh [1]: 71%
- %Inh [2]: 13%
- %Inh (TYRO3): 0%
- %Inh (ULK1): 0%
- %Inh (ULK2): 0%
- %Inh (ULK3): 8%
- %Inh (VEGFR2): 0%
- %Inh (VPS34): 0%
- %Inh (VRK2): 0%
- %Inh (WEE1): 9%
- %Inh (WEE2): 10%
- %Inh (WNK1): 7%
- %Inh (WNK2): 0%
- %Inh (WNK3): 28%
- %Inh (WNK4): 36%
- %Inh (YANK1): 11%
- %Inh (YANK2): 0%

SMILES: COc1cc(Nc2nccc(N3CCC(NC(=O)c4cccc(NC(C)=O)c4)C3)n2)cc(OC)c1OC (centres unmarked) [GSK1379754]
- %Inh (TSSK3): 20%
- %Inh (TTK): 27%
- %Inh (TXK): 7%
- %Inh [1]: 68%
- %Inh [2]: 19%
- %Inh (TYRO3): 0%
- %Inh (ULK1): 10%
- %Inh (ULK2): 0%
- %Inh (ULK3): 87%
- %Inh (VEGFR2): 10%
- %Inh (VPS34): 35%
- %Inh (VRK2): 0%
- %Inh (WEE1): 4%
- %Inh (WEE2): 1%
- %Inh (WNK1): 6%
- %Inh (WNK2): 0%
- %Inh (WNK3): 14%
- %Inh (WNK4): 0%
- %Inh (YANK1): 0%
- %Inh (YANK2): 0%
